# Sampled rows, rich in hits. Any-hit rate of the full collection: about 11%.
# FLuc inh: firefly luciferase inhibition; 72,000 compounds, 2.2% hits; Potency, µM (doses to about 57.1 µM), inactives show top-dose activity change, negative = inhibition, most hits filed as inhibitors; AID 411; P08659; purified firefly luciferase, luminescence, 8 min; note: nearly all actives have a fitted effect of over 40% in size
# Target sequence (P08659 whole entry, looked up): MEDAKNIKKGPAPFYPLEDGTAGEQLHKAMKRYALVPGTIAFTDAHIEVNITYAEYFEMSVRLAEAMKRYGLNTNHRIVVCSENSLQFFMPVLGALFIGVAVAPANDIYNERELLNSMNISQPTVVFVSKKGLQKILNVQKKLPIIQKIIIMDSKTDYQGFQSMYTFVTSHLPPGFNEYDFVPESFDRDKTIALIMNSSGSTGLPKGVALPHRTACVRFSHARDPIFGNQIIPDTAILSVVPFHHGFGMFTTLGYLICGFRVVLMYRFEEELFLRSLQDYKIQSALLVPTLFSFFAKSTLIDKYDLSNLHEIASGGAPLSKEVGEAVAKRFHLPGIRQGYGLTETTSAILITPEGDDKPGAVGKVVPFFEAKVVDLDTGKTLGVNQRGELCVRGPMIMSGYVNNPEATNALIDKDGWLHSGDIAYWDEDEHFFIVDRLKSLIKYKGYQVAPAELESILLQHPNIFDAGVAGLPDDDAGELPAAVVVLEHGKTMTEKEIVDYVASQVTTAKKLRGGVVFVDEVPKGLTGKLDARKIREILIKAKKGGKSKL
#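 Substrate buffer containing 10 uM ATP (pH 7.2 imidazole, Mg2+, KCl, detergent, BSA) is dispensed, compound pinned in, then luciferase/luciferin detector mix added. After 8 min at ambient temperature, light output is measured.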
# ERK AVP inh: inhibitors of vasopressin-stimulated ERK signaling pathway; 72,000 compounds, 0.99% hits; HEK293-V1b, vasopressin-stimulated pERK AlphaScreen; AID 995; Potency, µM (titrated, usually from 57.5 µM), inactives show at the top dose activity, negative = inhibition, actives largely listed as inhibitors; note: nearly all actives have a fitted effect of over 55% in size
#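 Phosphorylated ERK1/2 detected via AlphaScreen bead proximity in lysates of V1b-expressing HEK293 cells given 25 nM vasopressin for 5 min after 30 min compound exposure (37 °C). AC50 from Hill equation; basal DMSO 0%, vasopressin 100%.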
# PK Bst: modulators of Bacillus stearothermophilus pyruvate kinase; Potency, µM; purified pyruvate kinase, luminescence ATP production; ribose 5-phosphate activator present at AC10; 51,000 compounds, 1.2% hits; in the data active = potency below about 11 µM; inconclusive = mostly about 12 µM to 25 µM;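 the screen sought inhibitors and activators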;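 note: scaled between full activation by ribose 5 phosphate and full inhibition by luteolin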
# 15-hLO inh: inhibitors of human 15-lipoxygenase (ALOX15) | Potency, µM (doses to about 57.1 µM), without a hit: at the highest dose activity change, negative = inhibition, most hits filed as inhibitors | purified 15hLO-1, xylenol orange hydroperoxide absorbance | 74,000 compounds, 1.4% hits | P16050; note: nearly all actives have a fitted effect of over 55% in size
#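 Hydroperoxide formed from arachidonic acid (50 uM) by purified human 15hLO-1 (40 nM) oxidizes ferrous iron, and the ferric-xylenol orange complex is read at 573 versus 405 nm. Compounds were preincubated 15 min; reaction ran 6 min at room temperature.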
# HADH2 inhib: inhibitors of human HADH2 dehydrogenase. recombinant HADH2, NADH fluorescence, beta-hydroxybutyryl-CoA. 73,000 compounds, 3.4% hits. Q99714. Potency, µM (titrated, usually from 57.1 µM), inactives show at the highest dose activity change, negative = inhibition, actives largely listed as inhibitors; note: nearly all actives have a fitted effect of over 60% in size
#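 Activity measured as NADH fluorescence gain (360/450 nm), taken as the change between first and last reads of a 4-min kinetic run. Conditions: pH 9.0 Tris buffer, 20 nM E. coli-expressed His-tagged enzyme, 1 mM NAD+, 90 uM beta-hydroxybutyryl-CoA; 15-min compound preincubation.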
# HSD17B inh: HSD17B dehydrogenase inhibition. recombinant HSD17B10, NADH fluorescence kinetic. 75,000 compounds, 7.6% hits. Potency, µM (doses to about 57.1 µM), without a hit: top-dose activity change, negative = inhibition, hits mostly inhibitors. Q99714;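 note: the protocol describes HADH2 (HSD17B10) and not the HSD17B4 of the title; nearly all actives have a fitted effect of over 70% in size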
#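 Enzyme plus compound, 15 min room temperature; substrate mix added (NAD+ 1 mM, beta-hydroxybutyryl-CoA 90 uM final); plates read kinetically for NADH fluorescence. HADH2 was His-tagged, E. coli-derived, 20 nM.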
# An asterisk follows results filed as active; i = inactive; ? = inconclusive; / = no result shown; [ ] = dose if it differs, or a comment. Unless noted, calls come from the whole dose curve; as a rule, active = well fitted curve in the direction sought with a large enough effect; inconclusive = small, poorly fitted or top-dose-only effect, or another doubt; inactive = no such curve, though single readings can be large; an effect the other way counts as inactive or inconclusive. Unless noted, % is set by controls: 0 for no effect and ±100 for the full control effect; potency is the fitted concentration of half-maximal effect.
SMILES,FLuc inh,ERK AVP inh,PK Bst,15-hLO inh,HADH2 inhib,HSD17B inh
CSc1nnc(-c2ccco2)c(-c2ccco2)n1,-7.4%,-11.3%,>57,2µM*,?,?
CCCCCNC(=O)c1c(N)n(/N=C/c2ccco2)c2nc3ccccc3nc12,2.5%[25.5 µM],/,>25.6,/,/,/
Cc1occc1C(=O)Nc1cc(C(C)(C)C)on1,15.8µM*,-8.0%,/,-0.4%,-1.6%,-2.6%
COc1ccc(-c2nc3cnc(OC)nc3n(CCC#N)c2=O)cc1,-4.5%[11.4 µM],-6.0%,/,-1.4%,-6.0%,?
CNC(=O)CCc1nc(-c2ccc(C(C)(C)C)cc2)no1,12.6µM*,-8.0%,?,5.6%,0.4%,-5.0%
COc1ccc(NC(=O)c2oc3cc(C)c(C)cc3c2C)c(OC)c1,2.4%,-30.6%,>57,0.2%,24.1%,30.6%
C=CCOC(=O)C(C(C)=O)C(NC(=O)OC)c1ccc(Cl)cc1 (configuration not stated),/,-0.9%[11.5 µM],/,4.0%[11.4 µM],6.1%[11.4 µM],-0.2%[11.4 µM]
O=C(Nc1ccc2c(c1)OCCO2)c1c(F)c(F)c(F)c(F)c1F,1.3%,-4.7%,>57,2.0%,-2.9%,4.3%
Cc1cccn2c(=O)c3cc(C(=O)NC4CCCC4)c(=N)n(C4CCCC4)c3nc12,1.2%,9.7%,>57,-24.4%,i,25.1µM*
Cc1cc(-c2ccc(N=Nc3cc(S(=O)(=O)O)c4ccccc4c3N)c(C)c2)ccc1N=Nc1cc(S(=O)(=O)O)c2ccccc2c1N,/,?,/,0.398µM*,2µM*,15.8µM*
CC1CCC2C(C)(C)C3CC12CC[C@]3(C)O (some centres not stated),/,7.9%,/,?,/,-0.5%
Cc1c(C(=O)NCc2ccccn2)sc2nc(-c3ccc(F)cc3)cn12,-4.0%,25.8%,i,0.0%,2.5%,-2.1%
O=C(C1CCCN1S(=O)(=O)c1cccc2cccnc12)N1CCc2ccccc2C1 (configuration not stated),1.5%,?,/,25.1µM*,3.2%,-17.0%
CCn1c(SCc2nc3ccccc3c(=O)[nH]2)nc2ccccc2c1=O,1.5%,7.94µM*,>57,1.2%,0.3%,?
COc1cccc(-c2nn(-c3ccccc3)cc2C(=O)NCC(=O)O)c1,20µM*,-14.9%,/,-6.0%,-9.9%,-4.4%
COc1ccc2[nH]cc(CCNc3nc(-c4c(C)noc4C)nc4ccccc34)c2c1,-6.2%[2.29 µM],-10.6%,/,?,-4.3%,-5.3%
O=C(Nc1cccc(F)c1)N1CCCC2(CCN(C(=O)c3ccncc3)CC2)C1,0.8%[11.4 µM],-2.5%,/,7.4%,10.0%,-4.0%
O=C(NCCc1cn2ccccc2n1)C1CCCCC1,-2.2%,/,/,-3.5%,52.1%,31.6µM*
CC#N,/,-3.6%,/,5.7%,-0.7%,-2.8%
Nc1ccn([C@@H]2O[C@H](COC(=O)C34CC5CC(CC(C5)C3)C4)[C@@H](O)[C@@H]2O)c(=O)n1,2.7%[11.4 µM],-2.5%[11.5 µM],/,4.2%[11.4 µM],2.2%[11.4 µM],12.3%[11.4 µM]
N#Cc1ccc2ccn(CC(=O)NCc3ccccc3)c2c1,-1.9%,-18.3%,/,-4.5%,-13.3%,31.6µM*
COc1cccc(-c2cncnc2Nc2ccc(F)cc2)c1,1.0%[2.29 µM],?,/,?,?,-1.9%
COc1ccc(-c2nc3cnc(Oc4cccc(Cl)c4)nc3n(C3CC3)c2=O)cc1,1.1%[11.4 µM],4.9%,/,3.0%,4.3%,?
CC(=O)O[C@]1(C)CC[C@]23CC1C(C)(C)C2CC[C@@H]3C (some centres not stated),/,16.1%,/,25.1µM*,/,-8.6%
O=C(Nc1ccc(OC(F)(F)F)cc1)C1=NCCN1,10µM*,-4.4%,i,-4.7%,16.1%,-4.6%
SMILES,FLuc inh,ERK AVP inh,PK Bst,15-hLO inh,HADH2 inhib,HSD17B inh
Cc1ccc(C)c(S(=O)(=O)c2c(N)n(/N=C/c3ccco3)c3nc4ccccc4nc23)c1,1.4%,-1.0%,>57,-22.2%,?,31.6µM*
CCN1c2ccccc2NC2C1C(C(C)=O)C(=O)N2c1ccc(Cl)cc1 (configuration not stated),0.1%,?,/,-24.3%,0.4%,-6.1%
CC1=CC(=O)C2C(C)(C)CCC[C@@]2(C)[C@@]1(O)CCc1ccoc1 (some centres not stated),/,-1.9%,/,-16.3%,/,?
C=CCOC(=O)C(C#N)c1nc2ccccc2nc1N1CCC(C(=O)OCC)CC1 (configuration not stated),3.4%[25.5 µM],/,i,/,/,/
O=C(NCc1ccccc1)c1ccc(-c2ccccc2F)o1,-3.6%,15.8µM*,>57,-17.2%,0.2%,31.6µM*
Oc1c(C=NCc2ccncc2)sc2ccccc12,-19.9%[25.5 µM],/,>25.6,/,/,/
Cc1cc(C)n2ncc(C(=O)NCc3cccnc3)c2n1,1.6%,-5.7%,i,-1.2%,-169.6%,25.1µM*
COc1ccccc1NC(=O)c1oc2ccc(C)cc2c1C,15.8µM*,19.6%,/,-4.3%,?,?
CC(C)C[C@@H](CC(=O)N[C@H](CC(=O)N[C@@H]1CCNC[C@H]1C(=O)N[C@H](CC(=O)N[C@@H](CCC(=O)O)CC(=O)O)CC(C)C)C(C)C)NC(=O)[C@@H]1CCCC[C@H]1N,/,/,/,/,8.4%,/
O=c1[nH]ccc2c(O)cccc12,0.5%,8.5%,/,2.7%,31.6µM*,25.1µM*
COc1cc(/C=C/C(=O)CC(=O)/C=C/c2ccc(O)c(OC)c2)ccc1O,-15.0%[25.5 µM],31.6µM*,/,?,3.98µM*,?
